In PubChem BioAssay AID1159580 (chemical genetic matrix, 2015):
The whole screen tested about 5,500 compounds, of which about 2,000 (36%) were called active. Another 18% or so got no clear call; they are omitted. The list shows a part of the results. Unmarked numbers belong to inactive results. Rule as the data show it: active = normalized growth mostly below about 0.91 (no sharp cut-off); inconclusive = no clear call, values can overlap the other calls; inactive = mostly above about 0.92.

Test: chemical genetic growth profiling, strain panel (AID 1159580);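 also: tested at 20 µM; growth read once vehicle control cultures reached saturation at 30 °C; 1 = growth at the plate median or of vehicle wells; lower values mean less growth of the strain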
Conditions: S. cerevisiae deletion strains, growth OD

**Q.** For `O=Nc1ccc2oc(=O)ccc2c1`, which normalized growth (locus YAL013W, strain DEP1, hits give low values) is on record?
**A.** 0.945

**Q.** What about the normalized growth (locus YAL040C, strain CLN3, hits give low values) of the same molecule?
**A.** 0.985

**Q.** And the normalized growth (locus YCL061C, strain MRC1 (second series), hits give low values)?
**A.** 0.973

**Q.** And the normalized growth (locus YDR363W, strain ESC2, hits give low values)?
**A.** 0.917

**Q.** And the normalized growth (locus YER002W, strain NOP16, hits give low values)?
**A.** 1.01

**Q.** And the normalized growth (locus YGR078C, strain PAC10, hits give low values)?
**A.** 0.98

**Q.** What about the normalized growth (locus YGR229C, strain SMI1, hits give low values) of the same molecule?
**A.** 0.846 (active)

**Q.** What about the normalized growth (locus YMR263W, strain SAP30, hits give low values) of the same molecule?
**A.** 0.989

**Q.** And the normalized growth (locus YNL175C, strain NOP13, hits give low values)?
**A.** 0.994

**Q.** What about the normalized growth (locus YNL197C, strain WHI3, hits give low values) of the same molecule?
**A.** 0.989

**Q.** And the normalized growth (locus YNL224C, strain SQS1, hits give low values)?
**A.** 0.995

**Q.** What about the normalized growth (locus YNL322C, strain KRE1, hits give low values) of the same molecule?
**A.** 1

**Q.** And the normalized growth (locus YOR083W, strain WHI5 (second series), hits give low values)?
**A.** 0.906

**Q.** And the normalized growth (locus YPL055C, strain LGE1, hits give low values)?
**A.** 0.896

**Q.** And the normalized growth (locus YPL241C, strain CIN2, hits give low values)?
**A.** 0.999
